# Measured values published in PubChem BioAssay (NCI).
# About 79,000 compounds went through this panel and 15% of them were active in at least one assay; those are over-represented in the sample as a whole. Values without a mark were called inactive. Calls of active or inactive are those of the source. No stated cut-off is given here; in the data, active means growth inhibition above about 70%; inactive means the rest.
# Experiments:
# [1] = NCI Yeast Anticancer Drug Screen. Data for the rad50 strain (AID 155);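 further: 0% = growth of vehicle-only cultures of the same strain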; settings: S. cerevisiae rad50 strain growth inhibition; at 50.0 µM; hits give high values
# Procedure, shortened: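 Vehicle-treated cultures provide the reference for the growth inhibition reported for compound-exposed, repair-deficient yeast.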
# [2] = NCI Yeast Anticancer Drug Screen. Data for the mec2-1 strain (AID 157); settings: S. cerevisiae mec2-1 strain, at 50.0 µM, hits give high values
# Procedure, shortened: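 Growth inhibition is read against vehicle-treated controls after compound exposure of the mec2-1 yeast strain, which is defective in DNA damage repair or cell cycle control.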
# [3] = NCI Yeast Anticancer Drug Screen. Data for the sgs1 mgt1 strain (AID 161);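 further: 0% = growth of cultures given vehicle only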; settings: S. cerevisiae sgs1 mgt1 strain, at 50.0 µM, hits give high values
# Procedure, shortened: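 Growth of a repair-deficient yeast mutant was monitored after compound treatment and expressed as inhibition relative to vehicle-treated cultures.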
# [4] = NCI Yeast Anticancer Drug Screen. Data for the cln2 rad14 strain (AID 165);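 further: 0% = growth equal to vehicle treated cultures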; settings: S. cerevisiae cln2 rad14 strain, at 50.0 µM, hits give high values
# Procedure, shortened: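 Growth inhibition, relative to vehicle-treated controls, is the read-out. The test organism is a yeast strain with defined genetic alterations, cln2 rad14.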
# [5] = NCI Yeast Anticancer Drug Screen. Data for the bub3 strain (AID 167); settings: S. cerevisiae bub3 mutant strain, at 50.0 µM, hits give high values
# Procedure, shortened: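 Mutant yeast screening strain plus compound; vehicle-treated cultures serve as the 0% inhibition reference.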
# [6] = NCI Yeast Anticancer Drug Screen. Data for the mlh1 rad18 strain (AID 175); settings: S. cerevisiae mlh1 rad18 strain growth inhibition; at 50.0 µM; hits give high values
# Procedure, shortened: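 Cells of a genetically altered yeast strain, deficient in DNA damage repair, were treated with compound. Their growth was then compared with that of vehicle-treated cultures to give inhibition.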
SMILES,growth inhibition [1],growth inhibition [2],growth inhibition [3],growth inhibition [4],growth inhibition [5],growth inhibition [6]
COc1ccc(Cl)cc1NC(=O)Oc1ccccc1C(N)=O,-1.05%,43.5%,24.6%,-12.8%,40.6%,3.1%
O=C(O)c1cc(=O)c2cc(Cl)ccc2[nH]1,-15.5%,-12.2%,-17.1%,-19%,-9.9%,-1.55%
CN(C)c1ccc(/C=c2\sc3nc4ccccc4n3c2=O)cc1,-8.75%,-32.3%,-13.1%,-15.3%,-16.5%,-21.4%
CC1(C)C2CC(=O)C1(C)C(OCc1ccccc1)C2 (stereo not drawn),-21.2%,12.6%,6.1%,22.1%,-18.1%,5.1%
CC(=O)OC(C)C(O)C(O)C(/C=C/C1CC=CC(=O)O1)OC(C)=O (stereo not drawn),32.2%,9.45%,23.6%,10.6%,19.6%,11.8%
CS(=O)(=O)O[C@H]1[C@H](O)c2ccccc2[C@@H]1N=[N+]=[N-],13.5%,3.95%,-2.05%,-3%,-10.2%,-51.4%
CC(C)CNc1ncnc2c1cnn2C,-1.65%,2.9%,-1.65%,-3.15%,9.8%,-8.45%
COc1cc(N)ccc1C(=O)NC(CCC(=O)O)C(=O)O (stereo not drawn),-14.5%,-11.2%,24.9%,-33.7%,17.9%,-19.7%
CCN(CCO)C(=O)C1(c2ccccc2)CCCCC1,11.8%,-9.7%,9.35%,28%,18.4%,-1.4%
COC(=O)NC1CC/C=C\CCC1I (stereo not drawn),12.8%,10%,8.1%,12.9%,22.9%,4.7%
CCOP(=O)(OCC)C(C(=O)OC)C(=O)C(=O)Nc1cccc([N+](=O)[O-])c1 (stereo not drawn),7.8%,-5.85%,23.2%,-58.6%,0.35%,1.45%
Cc1cccc(N=Nc2ccc(N=Nc3c(O)ccc4ccccc34)cc2C)c1,-3.5%,2.85%,16.4%,0.65%,17.3%,11.2%
CCN(CC)CC(=O)Nc1c(C(N)=O)nnn1Cc1cc(Cl)c(C(=O)c2ccc(Cl)cc2)c(Cl)c1,41.8%,-14.5%,5.15%,7.95%,15.9%,-36.1%
O=S(=O)(Cc1ccccc1)c1ncc(Cl)cn1,8.9%,6.65%,13.2%,-5.55%,16.9%,16.4%
COC1/C=C/OC2(C)Oc3c(C)c(O)c4c(O)c(c(C=NNC(=O)c5ccc(N)cc5)c(O)c4c3C2=O)NC(=O)/C(C)=C/C=C/C(C)C(O)C(C)C(O)C(C)C(OC(C)=O)C1C (stereo not drawn),-3.55%,13.5%,-3.25%,-17.6%,-5.3%,29.4%
O=[N+]([O-])c1ccccc1Oc1ccccc1,33.6%,-8.65%,5.65%,14.2%,-14.7%,8%
COc1cccc2c(=O)oc(-c3ccc(C(C)(C)C)cc3)nc12,16.4%,8.8%,18.4%,1.3%,13.4%,30.9%
Cc1cccc(C)c1NN,23.2%,-4.15%,11.8%,-12.7%,-11.5%,24.2%
O=C(c1ccc(Cl)c(Cl)c1)n1c2ccccc2c2ccccc21,-0.65%,-47.5%,-12.3%,3.8%,-4.1%,2.4%

SMILES,growth inhibition [1],growth inhibition [2],growth inhibition [3],growth inhibition [4],growth inhibition [5],growth inhibition [6]
CCNC1CC(C(C)(C)NCC)CC=C1C (stereo not drawn),-31.4%,-25.2%,-38.7%,-15.4%,-46.9%,-55.2%
CNc1ccc([N+](=O)[O-])cn1,19.9%,-13.4%,31.6%,8.75%,19.9%,4.15%
CC1C(C)(C)P(=O)(OCCOP2(=O)C(C)(C)C(C)C2(C)C)C1(C)C (stereo not drawn),35%,-0.85%,22.2%,-9.6%,3.75%,7.25%
CCOC(=O)c1ccc(N(CC(O)CN)S(=O)(=O)c2ccc(C)cc2)cc1 (stereo not drawn),5.7%,-9.5%,-11.2%,4.15%,3.5%,-1.5%
CN(C)CCCN=c1c2ccccc2n(C)c2[nH]c(=O)n(C)c(=O)c12,-32.1%,-0.75%,-16.2%,-9.2%,0.05%,-6.85%
c1ccc(-c2nn(-c3ccccc3)[n+](-c3ccccc3)n2)cc1,5.4%,1.15%,21.9%,24.1%,30.7%,4.35%
CC(Br)C(=O)c1ccc2ncccc2c1 (stereo not drawn),5.15%,-24.8%,-7.6%,-1.45%,12.8%,12.8%
Cc1nn(C(=O)c2ccccn2)c(-c2ccccc2)c1N=Nc1ccc(S(=O)(=O)Nc2ncccn2)cc1,26.4%,-6%,17.9%,12.5%,1.5%,40.4%
COC(=O)/C=C/C(=O)OC,9.75%,14.4%,19.4%,9.3%,9.45%,6.6%
O=c1[nH]c(-c2ccc(-c3nc4cc([N+](=O)[O-])ccc4c(=O)[nH]3)cc2)nc2cc([N+](=O)[O-])ccc12,-33%,-13.8%,-26.7%,-6.9%,-24.5%,-13.3%
CCOC(=O)CNc1ccccc1[N+](=O)[O-],-2.05%,5.8%,-5.4%,12.3%,13.1%,-3.75%
CCCCCC/C=C1\CCC(CN(C)C)C1=O (stereo not drawn),79.4% (active),93.2% (active),91.1% (active),89.8% (active),90.7% (active),91.4% (active)
CCCCCCCCCCCCCCCC(O)S(=O)(=O)O (stereo not drawn),-27.2%,-24.9%,-10.1%,0.55%,-29.4%,-23.9%
Ic1ccc([I+]c2ccc(I)cc2)cc1,94.4% (active),94.2% (active),97% (active),93.5% (active),94.3% (active),90.8% (active)
CCCNCc1cccc2ccnc(C)c12,40.9%,9.6%,0.45%,17.6%,15.9%,28.6%
O=C1NC(=O)C2(N1)c1ccccc1-c1ccc(Br)cc12 (stereo not drawn),-2.85%,-8.9%,-0.2%,-20.4%,0.15%,-2.7%
CCOC(=O)NC(NC(=O)OCC)c1ccc(Cl)cc1Cl,-11.7%,-4.55%,-11.6%,5.9%,7.2%,7.8%
SCCc1ccccc1,-8.85%,-35.1%,-8.9%,-14%,11.9%,-3.15%
O=C1c2ccccc2C(=O)N1N1C(=O)c2ccccc2C1=O,3.95%,-16.8%,-4.45%,14%,-4.7%,17.4%
